# Laboratory results taken from PubChem BioAssay (NCI).
# The panel holds about 83,000 compounds, 20% with a hit somewhere; the sample as a whole holds those more often.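 Assay: single dose, 48 h. Readout: percent growth (0 = no net growth; negative = cell death). Active: <10.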 Calls of active or inactive are those of the source.
# System: RPMI-8226 leukemia
# Experiment: NCI-60 one-dose screen, 48 h (100 = growth as untreated, 0 = no growth, -100 = all killed)
# Settings: 10 µM unless noted
# Description: Growth inhibition of the RPMI-8226 human tumor cell line is measured as a screen for anti-cancer activity. Cells are grown in 96 well plates and exposed to the test compound for 48 hours. Compounds are tested at a single concentration, which is 10^-5 M for most compounds. The reported endpoint is percent growth (GI% or GIPRCNT), where numbers from 0 - 100% represent growth inhibition, and numbers from -100% - 0 represent cell death. For example, a value of 40 represents 60% growth inhibition. A value of 0 means no net growth occurred over the course of the experiment. A value of -40 indicates 40% of cells at the beginning of the experiment died by the end of the experiment. A value of -100 means all cells are dead at the end of the experiment.
# NCI-60 Human Tumor Cell Lines Screen was performed using the standard one-dose NCI protocol, which is described in more detail at https://dtp.cancer.gov/discovery_development/nci-60/default.htm.
# Compounds with GIPRCNT values below 10 were considered active. Activity score was based on GIPRCNT using the following formula: […]
# Score is 0 for GIPRCNT values of 100 or above, 50 for GIPRCNT values of 0, and 100 for GIPRCNT values of -100.
row,Compound,growth
1,Nc1nc2c(c3ncncc13)C(c1cccc(C(F)(F)F)c1)Cc1ncncc1-2 (stereo not given),26.8% (inactive)
2,COc1cc2c(c3c1c(=O)c1cccc(F)c1n3C)C=CC(C)(C)O2,64.7% (inactive)
3,CCOC(=O)c1cc(-c2ccc(OC)cc2)[nH]c1NNC(=O)CCOC,98.2% (inactive)
4,Clc1ccc(I)c2ccccc12,104% (inactive)
5,CC(=O)Nc1ccc(S(=O)(=O)Cl)cc1,100% (inactive)
6,CC(=O)OC1CC2C3CCC4C[C@@H](NC(=O)C=C(C)C)CC[C@]4(C)C3CC[C@]2(C)[C@H]1C(C)N(C)C (stereo not given in full),13.9% (inactive)
7,CCCC[N+](C)(N)CCCC,94.3% (inactive)
8,CCCCCCCCCCCCCCCCCCOP(=O)(O)O,100% (inactive)
9,O=c1c2c(c3ccccc3n1-c1ccccc1)NC(=S)NC2c1ccc(Cl)cc1 (stereo not given),8.62% (active)
10,COc1ccc(Cn2cc3c(c2-c2ccccc2)CCc2cnoc2-3)cc1OC,22.6% (inactive)
11,CCCCS(=O)(=O)c1cc(Nc2ccc(O)c3c2C(=O)c2ccccc2C3=O)ccc1C,80.9% (inactive)
12,O=C(Nc1ccc(Cl)cn1)C1(c2ccccc2)CCCCC1,93% (inactive)
13,N=C(N)c1ccc(-c2ccc(-c3ccc(F)cc3)s2)cc1,-55.5% (active)
14,Cc1sc(NC(=O)c2ccc(C(C)(C)C)cc2)c(C(=O)O)c1C,47.2% (inactive)
15,COC(=O)c1ccc2[nH]c(O)c(C(=Nc3ccc(N(C)C(=O)CN4CCN(C)CC4)cc3)c3ccc(CCO)cc3)c2c1,30.8% (inactive)
16,CN1CCN(Cc2ccc(NC(=O)c3cncc(C#Cc4c(N)ncc5ccc(F)cc45)c3)cc2C(F)(F)F)CC1,5.38% (active)
17,Nc1ncn([C@@H]2O[C@H](CO)[C@@H](O)C2(F)F)c(=O)n1,39.2% (inactive)
18,COC(=O)c1ccc2[nH]c(O)c(C(=Nc3ccc(N(C)C(=O)CN4CCN(C)CC4)cc3)c3ccc4c(c3)OCO4)c2c1,-13.7% (active)
19,c1ccc(Nc2ncc3c(n2)-c2cccn2CC3)cc1,97% (inactive)
20,CCCC(C)c1cc(Cc2cc(Cl)cc(Cl)c2O)c(O)c(Cc2cc(Cl)cc(Cl)c2O)c1 (stereo not given),-2.65% (active)

row,Compound,growth
1,CCCCCCCCCC(C)NC(=O)CCl (stereo not given),97.6% (inactive)
2,CCCCCCCCCCCCCCCCNC(=S)N/N=C/c1ccc(OC)cc1,93.2% (inactive)
3,Oc1ccccc1/C=N/N=C/c1c(O)ccc2ccccc12,96.6% (inactive)
4,COC1=CC(c2ccc[nH]2)=N/C1=C\c1[nH]c(C)c(C(=O)CCCCC(=O)NC(C)(C)C)c1C,35.4% (inactive)
5,COc1cc2c(cc1OC)C(Cc1cc(OC)c(OC)cc1[N+](=O)[O-])=NCC2,78.1% (inactive)
6,Cc1c([C@H](C(Cl)Cl)[C@H](O)[C@H]2C[C@H](C)C(=O)O2)ccc2c1C(=O)[C@H]1[C@H]2C[C@@H](Br)[C@@]23O[C@@H](CO[C@H]2O)CC13C (stereo not given in full),26.7% (inactive)
7,CC(Br)c1nc2ccccc2cc1C(N)=O (stereo not given),100% (inactive)
8,CCCCCCCCCCCC(=O)OC(C)C(=O)Nc1ccccc1 (stereo not given),99.8% (inactive)
9,COC(=O)c1cc(=O)nc(N/N=C/c2ccccc2O)s1,87.9% (inactive)
10,CC(=O)/C(=C/c1ccc(-c2ccccc2)cc1)C(=O)c1ccccc1,39.9% (inactive)
11,CC(O)CCC(C)[N+](=O)[O-] (stereo not given),101% (inactive)
12,CC(=O)Nc1nc(C)c(C(=O)NNS(=O)(=O)c2ccccc2)s1,135% (inactive)
13,COC(=O)/C=C/c1cc(O)c2oc(-c3ccc(O)c(O)c3)c(C(=O)OC)c2c1,-16.8% (active)
14,O=[N+]([O-])c1ccc(-c2ncc(-c3ccc(O)cc3O)[nH]2)cc1,74.1% (inactive)
15,N=C(N)N=Nc1ccc(NN=C(N)N)cc1,95.8% (inactive)
16,O=c1[nH]c(=S)[nH]c(O)c1/C=C1\C=Nc2ccccc21,72.2% (inactive)
17,NNC(=S)N1N=C(c2cc3ccccc3o2)CC1c1c[nH]c2ccccc12 (stereo not given),28% (inactive)
18,CCOC(=O)c1csc(-c2ccc(COC(=O)c3ccccc3)o2)n1,111% (inactive)
19,O=C(Nc1ccc(-n2cc(-c3ccncc3)c(-c3ccc(Cl)c(O)c3)n2)cc1)c1cc(C(F)(F)F)cc(C(F)(F)F)c1,27.6% (inactive)
20,COc1cc(-c2c3c(cn2CCN2CCCCC2)-c2oncc2CC3)cc(OC)c1OC,108% (inactive)
